# Records with an inconclusive call do not appear. Where a call stands in place of a potency, no number is given. Activity calls are given as the source filed them. Calls come from the whole dose curve; as a rule, active = well fitted activation curve with a large enough effect in the repeat runs; inconclusive = weak or mixed curves; inactive = no such curve, though single readings can be large or run the other way.
# Target: Nuclear receptor subfamily 1 group I member 3 (Homo sapiens) (UniProt Q14994)
# Assay: qHTS assay to identify small molecule agonists of the constitutive androstane receptor (CAR) signaling pathway (AID 1224839); note: nearly all actives have a fitted effect of over 15% in size;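 for activation: HepG2 cells stably carrying human CAR and a CYP2B6 luciferase reporter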
# Conditions: HepG2 hCAR CYP2B6-luciferase, agonist mode, 24 h; series mostly up to 92.4 µM
# Text: National Center for Advancing Translational Sciences [NCATS] NIH Chemical Genomics Center [NCGC] U.S. Environmental Protection Agency [EPA] National Institutes of Environmental Health Sciences [NIEHS] National Toxicology Program [NTP] Assay overview: The constitutive androstane receptor (CAR) is a nuclear receptor which regulates multiple drug metabolizing enzymes (DMEs) and transporters. Activating CAR will generally increase the transcription and subsequent translation of CYP2B6 and CYP3A4. These two DMEs represent about 50% of the drug metabolizing potential in the body. […] Recently, there have also been studies performed indicating CARs role in energy metabolism and cancer therapy. Therefore, inducing CARs activity could have a potential effect on diabetes and cancer. Identifying environmental toxins and compounds which modulate CAR, through the use of the Tox21 10K compound collection, will be an important step in determining the toxicity and potential therapeutic effects these factors will have on the human body.
# Assay Protocol Summary: A double-stable (hCAR and CYP2B6-2.2kb) transfected cell line, derived from human hepatoma (HepG2) cells, was utilized for the duration of the quantitative high-throughput screens. The HepG2-CYP2B6-hCAR cells suspended in DMEM culture medium supplemented with 10% FBS, 5 ug/mL blasticidin, 0.5 mg/mL geneticin, 100 U/mL penicillin and 100 ug/mL streptomycin were dispensed at 2500 cells/4 uL/well in 1536-well white solid bottom plates using a Multidrop Combi. After the assay plates were incubated at 37 C/5% CO2 for 4 hrs, 23 nL of compounds at 15 concentrations (from 5-48 columns) or positive control (from 1 to 4 columns) were transferred to the assay plates using a Pintool station. One uL of PK11195, was added using a Flying Reagent Dispenser to generate a final concentration of 0.75 uM PK11195 inside each well. After a 24 hr incubation period at 37 C/5% CO2, four uL of ONE-Glo reagent was added into the assay plates using a Flying Reagent Dispenser. After a 30 min incubation period at room temperature, the luminescence intensity in the assay plates was measured using a ViewLux plate reader.
# Potency is the fitted concentration of half-maximal effect.
# Chain of Nuclear receptor subfamily 1 group I member 3 (Homo sapiens) (Q14994 whole entry, looked up): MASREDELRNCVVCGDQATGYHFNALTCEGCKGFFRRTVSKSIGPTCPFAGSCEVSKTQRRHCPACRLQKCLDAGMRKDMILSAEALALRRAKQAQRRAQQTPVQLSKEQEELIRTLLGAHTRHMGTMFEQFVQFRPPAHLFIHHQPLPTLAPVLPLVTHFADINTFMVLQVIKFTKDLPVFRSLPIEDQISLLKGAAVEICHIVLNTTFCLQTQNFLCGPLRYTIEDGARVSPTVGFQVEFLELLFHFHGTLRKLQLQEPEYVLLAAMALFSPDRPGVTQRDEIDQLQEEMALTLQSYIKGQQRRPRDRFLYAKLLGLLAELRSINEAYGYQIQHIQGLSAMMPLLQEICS
row,SMILES,Potency
1,CO[C@@H]1COCC[C@@H]1N[C@@H]1CC[C@@](C(=O)N2CCc3ncc(C(F)(F)F)cc3C2)(C(C)C)C1,inactive
2,CCCCOC(=O)C(C)Oc1ccc(Oc2ccc(C(F)(F)F)cn2)cc1 (stereo not given),inactive
3,O=C1c2ccccc2C(=O)c2c1ccc(O)c2O,inactive
4,CCCc1nc(C)c2c(=O)[nH]c(-c3cc(S(=O)(=O)N4CCN(CC)CC4)ccc3OCC)nn12,inactive
5,CC(C)Cc1nccs1,inactive
6,CCc1ccc(C(=O)C(C)CN2CCCCC2)cc1 (stereo not given),inactive
7,COc1ccc(C(=O)Nc2ccccc2)cc1[N+](=O)[O-],30.9 µM (active)
8,C=CC(O)CCCCC (stereo not given),inactive
9,Cc1c(Cl)cccc1Nc1ccccc1C(=O)O,inactive
10,CC(C)C[C@H](NC(=O)[C@H](Cc1ccccc1)NC(=O)c1cnccn1)B(O)O,inactive
11,O=S(=O)(O)c1cc(Cl)c(Cl)cc1Cl,inactive
12,CC(=O)Oc1cccc2c1C(=O)c1c(OC(C)=O)cc(C(=O)O)cc1C2=O,inactive
13,Cc1c(N=C=O)cccc1N=C=O,inactive
14,Cc1nc(C)c(C)nc1C,inactive
15,NC(=O)c1ccccc1C(N)=O,inactive
16,O=C(O)c1cc(C(=O)O)c(C(=O)O)cc1C(=O)O,inactive
17,CCc1ccc2c(c1)C(=O)c1ccccc1C2=O,27.3 µM (active)
18,CCOc1cc(OCC)c(C(C)=O)cc1OCC,23.9 µM (active)
19,C=C(C)C(=O)OCCCCCCCCCCOC(=O)C(=C)C,inactive
20,CC(O)C(C)O (stereo not given),inactive

row,SMILES,Potency
1,CC(C)Oc1ccccc1O,inactive
2,S=c1[nH][nH]c(=S)s1,inactive
3,C/C=C1\[C@H]2C=C(C)C[C@]1(N)c1ccc(=O)[nH]c1C2,inactive
4,O=C(OC1C[C@H]2CC[C@@H](C1)[N+]21CCCC1)C(O)(c1ccccc1)c1ccccc1 (stereo not given in full),inactive
5,CCCCCCCCNC,inactive
6,O=C(Cl)c1cc(Cl)cc(Cl)c1,inactive
7,Nc1ccccc1Nc1ccccc1,54.6 µM (active)
8,C=CC(=O)OCCCCCCCCCC,inactive
9,CC(=O)S[C@H](C(=O)N[C@H]1Cc2ccccc2[C@H]2CCC[C@@H](C(=O)O)N2C1=O)C(C)C,inactive
10,CCOc1ccccc1O,inactive
11,CCCCCCCCCCCCCCCCC(=O)O,inactive
12,[O-][n+]1ccc(Cl)cc1,inactive
13,CC(C)(C(=O)O)c1ccc(C(O)CCCN2CCC(C(O)(c3ccccc3)c3ccccc3)CC2)cc1 (stereo not given),inactive
14,CCCCCCCCCCCCCCCCN,inactive
15,O=[N+]([O-])c1ccc(Cl)cc1Cl,inactive
16,O=C1OC(=O)C2CC=CCC12 (stereo not given),inactive
17,NCCOCCOCCN,inactive
18,Nc1nc(Cl)nc2c1ncn2[C@H]1C[C@H](O)[C@@H](CO)O1,inactive
19,CCCCCCCCCCCCN1CCOCC1,inactive
20,O=c1[nH][nH]c2ccccc12,inactive
